The list is not random: actives were taken first. Their share in the collection is about 21%.
Pf growth 48h – Primary qHTS for delayed death inhibitors of the malarial parasite plastid, 48 hour incubation; P. falciparum luciferase growth in erythrocytes, 48 h; Potency, µM (series often up to 28.7 µM), without a hit: at the highest dose activity change, negative = inhibition, most hits filed as inhibitors; actives 5.9% (n = 310,000); note: potency is the fitted concentration of half-maximal effect; % is set by controls: 0 for no effect and ±100 for the full control effect
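Compounds are pin-transferred into medium, infected erythrocytes (2% hematocrit, 0.1% parasitemia final) are added, and plates sit one parasite generation at 37 C in 5% CO2. Detection reagent is then added and luminescence measured.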
HCV inhibitor – qHTS Assay for Inhibitors of Hepatitis C Virus (HCV); Huh7.5.1 HCVcc-Cre infection, luciferase reporter, 44 h; Potency, µM (titrated, usually from 41.8 µM), for inactives: at the top dose activity change, negative = inhibition, hits mostly inhibitors; actives 3.4% (n = 340,000); AID 651820, 2012; note: potency is the fitted concentration of half-maximal effect; % is set by controls: 0 for no effect and ±100 for the full control effect
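Cells (1,000/well) were plated 4 h before compound, then infected with HCVcc-Cre virus (~0.5 moi). After 44 h further culture, infection was read as luciferase luminescence following a 15 min substrate incubation at room temperature.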
Pf growth 96h – Primary qHTS for delayed death inhibitors of the malarial parasite plastid, 96 hour incubation | Potency, µM (doses to about 28.7 µM), inactives show at the top dose activity change, negative = inhibition, hits mostly inhibitors | actives 6.9% (n = 320,000) | AID 504834, 2011 | P. falciparum luciferase reporter growth, 96 h; note: potency is the fitted concentration of half-maximal effect; % is set by controls: 0 for no effect and ±100 for the full control effect
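Plates of compound plus infected erythrocytes (2% hematocrit, 0.05% parasitemia final) incubate 96 hours, 37 C, 5% CO2. Detection reagent added; reduced luminescence from the parasites' luciferase reporter flags inhibition.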
Shiga toxin inh – A qHTS for Small Molecule Inhibitors of Shiga Toxin; Vero cells, Shiga toxin protein synthesis inhibition reporter; inhibition, % at 38.7 µM; actives 9.2% (n = 290,000); in the data active = inhibition mostly above about 28%, no sharp cut-off; inactive = mostly below about 43%; note: 0% is about no effect
Cycloheximide cs – Cycloheximide Counterscreen for Small Molecule Inhibitors of Shiga Toxin; cell reporter, cycloheximide protein synthesis inhibition counterscreen; max response, %; actives 12% (n = 300,000); in the data active = max response mostly above about 13%, no sharp cut-off; inactive = mostly below about 14%; note: read at 38.3 µM for the half of the compounds with a filed dose; 0% is about no effect
HCMV antiviral – qHTS Assay for inhibitors of the human cytomegalovirus (HCMV); actives 4.5% (n = 410,000); HFF cells, HCMV-luciferase reporter, 72 h; active compounds read low; AID 1259415, 2018; activity change, negative = inhibition, % at 57.5 µM; in the data active = activity change below about -60%; inconclusive = no clear call, values can overlap the other calls; inactive = above about -39%; note: % is set by controls: 0 for no effect and ±100 for the full control effect
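Human foreskin fibroblasts infected with luciferase-reporter HCMV at MOI 1 PFU/cell, compounds at two doses. Luciferase measured 72 h post infection; normalized to buffer-only basal and Salinomycin (10uM) controls.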
The depositor's hits bear a star; i = inactive; ? = inconclusive; nt = not tested or not shown; + = active, no number; ! = not confirmed by another sample; [ ] = dose if it differs, or a comment. Unless noted, calls come from the whole dose curve; as a rule, active = well fitted inhibition curve with a large enough effect; inconclusive = small, poorly fitted or top-dose-only effect, or another doubt; inactive = no such curve, though single readings can be large or run the other way.

SMILES | Pf growth 48h | HCV inhibitor | Pf growth 96h | Shiga toxin inh | Cycloheximide cs | HCMV antiviral
Cc1ccc(NC(=O)c2ccc(NC(=O)C3CCCCC3C(=O)O)cc2)cc1 (stereo unspecified) | 31% | -5% | 16% | 75* | 30* | 27
COc1ccc(OCc2cc(C(=O)N3C[C@@H](C)O[C@@H](C)C3)no2)c(Cl)c1 | 10% | -32% | 11% | 94* | 40* | 66
CC1CCCCN1C(=O)CSc1nc2ccccc2n1CC(=O)N1CCc2ccccc21 (stereo unspecified) | ? | -16% | 42% | 3 | 5 | 15
O=C(NCc1ccc(Cl)cc1)c1ncn[nH]1 | -4% | -3% | 8% | -15 | -1 | -5
Cc1ccc(NC(=O)C2CCN(C(=O)c3ccccc3C)CC2)nc1 | ? | 10% | 0% | nt | nt | ?
Cc1ccc(OCc2cc(C(=O)NC3CCCCC3)no2)cn1 | 17% | ? | 13µM* | -6 | 8 | 0
Cc1cccc(-n2nc(C)c(C(=O)N3CCN(c4ccccc4)CC3)c2-n2cccc2)c1 | nt | nt | nt | nt | nt | +
COc1cccc(/C=N/NC(=O)C(=O)Nc2ccccc2OC(F)(F)C(F)F)c1O | ? | ? | -2% | 22 | -5 | -94*
CCC(C)NC(=O)c1ccc(CN2CCc3ccccc3C2)cc1 (stereo unspecified) | -2% | -13% | 77% | -8 | -1 | 36
O=C(O)CCC(=O)N1N=C(c2c(-c3ccccc3)c3cc(Cl)ccc3[nH]c2=O)CC1c1ccco1 (stereo unspecified) | ? | 30% | ? | -9 | 2 | -1
COc1ccc(CNC(=O)c2cn(Cc3ccc(S(=O)(=O)N(C)C)cc3)c(=O)s2)cc1 | nt | nt | nt | nt | nt | -81*
CCC(=O)Oc1ccc2c(c1)O/C(=C\c1ccco1)C2=O | 42% | 9% | 38% | 43* | 16* | -18
CC(CC(=O)N(C)c1c(N)n(Cc2ccccc2)c(=O)[nH]c1=O)c1ccccc1 (stereo unspecified) | -17% | 11%[8.37 µM] | -10% | nt | nt | -31
COc1ccc(-c2nc3ccccc3c(=O)[nH]2)cc1 | 204% | 4% | 145% | 56* | 43* | 40
Cc1ccc2oc(-c3cccc(NC(=O)C4CCCO4)c3)nc2c1 (stereo unspecified) | 225% | ? | 10µM* | 76* | 41* | 113
Cc1ccc(O)c(C2=NNC(O)(C(F)(F)F)C2)c1 (stereo unspecified) | 13µM* | 11µM* | nt | -9 | 8 | -30
CC1CCN(c2ncnc3c2nnn3C)CC1 | nt | nt | nt | nt | nt | 0
CCOC(=O)c1[nH]c(C)c(C(=O)NC2CCCCC2)c1C | nt | 6% | 9.3µM* | -8 | -1 | -11
COc1ccc2c(C)c(CCC(=O)NCc3ccccc3Cl)c(=O)oc2c1C | nt | nt | nt | nt | nt | -11
COc1ccc(-n2c(/C=C\c3ccccc3F)nc3ccccc3c2=O)cc1OC | nt | nt | nt | nt | nt | -31
Cc1[nH]c2ccccc2c1C(=O)COc1ccccc1 | -5% | 11% | 260% | 49 | 15* | 30
COc1ccc(C(=O)/C=C/Nc2cccc(O)c2)cc1 | 166% | 17% | nt | -12 | -1 | 222
COc1cc2c(c(OC)c1OC)-c1ccc(OC)c(=O)cc1[C@@H](NC(C)=O)CC2 | ? | 9% | ? | -1 | -1 | -89*
CC(=O)Nc1ccc(Nc2cc3[nH]c(-c4cccc(F)c4)cc3cn2)cc1 | nt | nt | nt | nt | nt | -34
Cc1cccc(-c2nn(C(=S)Nc3ccccc3)cc2-c2ccnc3ccccc23)n1 | nt | nt | nt | 2 | 14 | nt
O=C1C2C3C=CC(C4CC34)C2C(=O)N1/N=C/c1c[nH]c2ccccc12 (stereo unspecified) | i | 12% | -41% | 115* | 46* | 46
COc1ccc2cc(C3=CCCC3(C)C(=O)O)ccc2c1 (stereo unspecified) | nt | 19% | nt | nt | nt | -19
CC(=O)c1cccc(S(=O)(=O)N2CCC(c3nc4ccccc4[nH]3)CC2)c1 | -3% | ? | 7% | -5 | -1 | 6
Cc1ccc2nc(NC(=O)C3CCCN(S(=O)(=O)c4cnc[nH]4)C3)sc2c1 (stereo unspecified) | -13% | ? | ? | + | 43* | 9
CCC(=O)N1CCc2cc(Br)cc(S(=O)(=O)CCC(=O)NCc3ccccc3)c21 | nt | nt | nt | nt | nt | -9

Screens from PubChem.
